Assay outcomes: PubChem, The Scripps Research Institute Molecular Screening Center
Compounds with a hit are over-represented: about 3.4% of the library has one in this group of screens.
FBW7 activator – activators of human E3 ligase FBW7; Q969H0; AlphaScreen FBW7–phospho-cyclin E peptide binding, activator screen; normalized activity (activation), % at 26.1 µM; actives 0.13% (n = 650,000); in the data active = normalized activity above about 1.9%;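 note: purified mutant Fbw7 with reduced substrate affinity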
Target sequence (Q969H0 whole entry, looked up): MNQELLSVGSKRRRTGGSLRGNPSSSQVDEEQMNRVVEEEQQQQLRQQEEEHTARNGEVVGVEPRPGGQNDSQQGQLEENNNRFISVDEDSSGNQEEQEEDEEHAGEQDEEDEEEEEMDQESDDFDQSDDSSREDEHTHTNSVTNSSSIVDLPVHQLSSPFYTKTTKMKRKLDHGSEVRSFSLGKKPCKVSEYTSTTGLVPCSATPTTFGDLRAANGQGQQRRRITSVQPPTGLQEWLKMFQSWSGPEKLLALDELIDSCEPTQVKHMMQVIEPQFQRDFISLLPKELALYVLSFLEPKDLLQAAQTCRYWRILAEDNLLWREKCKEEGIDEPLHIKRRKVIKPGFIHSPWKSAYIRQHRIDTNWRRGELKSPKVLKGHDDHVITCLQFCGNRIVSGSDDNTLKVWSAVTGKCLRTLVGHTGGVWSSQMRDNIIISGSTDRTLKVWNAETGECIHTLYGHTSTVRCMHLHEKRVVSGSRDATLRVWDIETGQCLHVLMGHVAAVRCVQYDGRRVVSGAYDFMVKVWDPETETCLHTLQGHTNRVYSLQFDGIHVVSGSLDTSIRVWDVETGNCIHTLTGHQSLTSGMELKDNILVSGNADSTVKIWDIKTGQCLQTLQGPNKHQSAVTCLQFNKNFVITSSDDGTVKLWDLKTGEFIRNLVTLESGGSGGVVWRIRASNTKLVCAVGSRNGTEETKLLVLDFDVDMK
GPR151 ag – activators of human GPR151; Q8TDV0; PathHunter beta-arrestin GPR151 cells, luminescence; activation, % at 11.2 µM; actives 1% (n = 650,000); in the data active = activation above about 4.9%;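 note: 0% = median of compound wells and 100% = cells with positive control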
TEAD-YAP inh – TEAD-YAP interaction inhibition; AID 1259422; actives 1.4% (n = 640,000); inhibition, % at 9.12 µM; HEK-TIYL cells, TEAD-Gal4/YAP UAS-luciferase luminescence; in the data active = inhibition above about 32%;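 note: 0% = median of test compound wells and 100% = reference inhibitor wells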
MITF primary – human MITF inhibition, primary screen; inhibition, % at 2.6 µM; AlphaScreen MITF homodimerization, bead proximity signal; O75030; actives 0.91% (n = 650,000); in the data active = inhibition above about 50%;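 note: 0% = vehicle wells with protein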
GPR151 conf act – human GPR151 activation, confirmation screen; GPR151 PathHunter beta-arrestin cells, luminescence, 90 min; % of EA-reagent control over plate median; shares compounds with GPR151 ag; activation, % at 11.2 µM; 6,700 tested, under 10 active;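 active = mean percent activation across replicates above the confirmation screen cutoff of 4.91%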
GPR119 ag – activates human GPR119 in a GPR151 counter-screen. shares compounds with GPR151 ag. GPR119 PathHunter beta-arrestin cells, luminescence, 90 min; 0 = compound-well median, 100 = enzyme-acceptor control. activation, % at 11.2 µM. actives 0.3% (n = 6,700);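 active = mean percent activation in the counterscreen above 29.09%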;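 note: counterscreen on off-target GPR119 to flag nonselective hits from the GPR151 activator screen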
Numbers without * were called inactive; x = no result shown; ! = a repeat was not active.

SMILES | FBW7 activator | GPR151 ag | TEAD-YAP inh | MITF primary | GPR151 conf act | GPR119 ag
O=C(Nc1ccc(Cl)cc1)c1cc2nc(-c3ccc(F)cc3)cc(C(F)(F)F)n2n1 | 0.2 | -0.9 | -9.1 | -1.9 | x | x
O=C(C1CCN(C2CCN(Cc3ccc4c(c3)OCCO4)CC2)CC1)N1CCCC1 | 0.0 | -0.6 | 3.7 | -13.5 | x | x
CC(C)[C@H](NC(=O)c1ccccc1F)C(=O)Nc1ccc2c(c1)OCO2 | 0.0 | 0.4 | -6.4 | -6.2 | x | x
Cc1ccc(-n2c(SCc3cccc([N+](=O)[O-])c3)nc3[nH]ncc3c2=O)cc1Cl | 0.0 | 4.9* | 15.6 | -4.4 | 0.0 | -3.3
CCN(CC)S(=O)(=O)c1ccc2oc(C(=O)NC3CCCCC3)c(C)c2c1 | -0.1 | 1.2 | 7.7 | -11.2 | x | x
Cc1ccc(S(=O)(=O)CCC(=O)OCC(=O)NC(=O)NCC(C)C)cc1 | 0.0 | 1.3 | 11.7 | -0.3 | x | x
COc1cc(-c2nc(-c3ccccc3)c(-c3cccs3)[nH]2)cc(OC)c1OC | -0.1 | 5.0* | -2.7 | -4.8 | -0.8 | -4.8
CCC(C)(C)NC(=O)C(c1cccc(OC)c1)N(C(=O)Cn1nnc2ccccc21)C1CC1 (stereo unspecified) | -0.3 | 1.2 | -29.4 | -8.9 | x | x
Cc1ccc(OCCN2CCCC2)c([N+](=O)[O-])c1 | 0.1 | 5.3* | 0.5 | 45.7 | -0.2 | -6.6
CCS(=O)(=O)N1CCN=C1SCc1ccccc1 | -0.4 | 5.6* | 4.6 | -6.7 | 1.2 | 10.1
Cc1cnc(Nc2ccc(N3CCOCC3)cc2)nc1NCCN1CCOCC1 | -0.1 | 0.7 | -0.3 | 1.2 | x | x
COc1cc(/C=C2\SC(=O)N(CC(=O)Nc3ccccc3F)C2=O)cc([N+](=O)[O-])c1O | -0.1 | 1.0 | -0.6 | -7.4 | x | x
CCn1c(C(=O)N2CCCC2)cc2sc(Cl)cc21 | 0.2 | 1.8 | -18.8 | 8.7 | x | x
C/C(O)=C\c1nc2ccccc2[nH]c1=O | 0.3 | 6.9* | 6.9 | 12.3 | 0.0 | 12.7
COC(=O)c1ccccc1NC(=O)c1cccc(Cl)c1 | 0.0 | -0.3 | -1.9 | 16.6 | x | x
CCCNc1ccnc(N2CCOCC2)n1 | 0.3 | -0.1 | -6.2 | 7.0 | x | x
CC1(C)CC(N(Cc2cccs2)C(=O)c2ccco2)CCO1 (stereo unspecified) | 0.0 | 9.3* | -3.6 | 15.4 | -2.0 | -16.3
Cc1ccc(-n2ncc3c(=O)n(CC(=O)Nc4cccc5ccccc45)cnc32)cc1C | 0.1 | 6.7* | 5.2 | -7.0 | -0.2 | 10.6
CCN1CCN(S(=O)(=O)c2ccc3c(c2)SC(C)CN3C(C)=O)CC1 (stereo unspecified) | 0.0 | 6.1* | 5.9 | -2.7 | 0.3 | -2.3
CCCCC(c1nnnn1Cc1ccco1)N1CCN(C(=O)c2ccco2)CC1 (stereo unspecified) | 0.2 | 20.0* | -0.3 | 4.3 | 0.3 | 4.0
CN1CCN(CC(=O)N/N=C\c2ccsc2)CC1 | -0.1 | 0.7 | 0.8 | 25.5 | x | x
Nc1ccn([C@@H]2O[C@H](CO)[C@@H](O)C2(F)F)c(=O)n1 | 0.0 | 8.7*! | -28.9 | -2.5 | 0.1 | 1.4
O=C(COC(=O)/C=C/c1ccco1)NC1CCCCC1 | 0.0 | 3.8 | 6.6 | 8.2 | x | x
COc1ccc(N2CCN(S(=O)(=O)Cc3ccccc3)CC2)cc1 | -0.1 | 6.8* | 3.6 | -9.5 | -0.9 | -11.6
COc1ccc(C(=O)Oc2c(Cl)cc(/C=C3\SC(N)=NC3=O)cc2OC)cc1 | -0.1 | 8.2* | -1.9 | -12.7 | 1.1 | 16.4
SMILES | FBW7 activator | GPR151 ag | TEAD-YAP inh | MITF primary | GPR151 conf act | GPR119 ag
Cc1cccc(CCNC(=O)NCc2noc3ccccc23)c1 | 0.0 | 14.5* | -14.2 | -4.6 | 0.3 | -1.4
CCCCC1CCC(C(=O)Nc2c3c(nn2-c2ccc(F)cc2)CS(=O)C3)CC1 (stereo unspecified) | 0.1 | -0.9 | -0.6 | 11.7 | x | x
O=C(Cc1ccccc1[N+](=O)[O-])Nc1ccccc1Br | -0.1 | 4.9 | -6.9 | 9.6 | x | x
COCC(C)NC(=O)c1c(C)nc2scc(C)n12 (stereo unspecified) | -0.5 | -0.8 | -2.2 | -5.9 | x | x
O=C(CCCN1C(=O)c2ccccc2C1=O)Nc1cccc(C(=O)O)c1 | 0.2 | 1.1 | 9.1 | 3.2 | x | x
Cc1cc(C)nc(N2CC(=O)N(C)C2=N)n1 | 0.0 | 5.5* | -1.3 | -7.8 | 0.4 | 3.8
COc1ccc(CNc2nccn3c(-c4ccc(CO)cc4)cnc23)cc1 | -0.5 | -0.3 | -11.1 | -7.7 | x | x
COc1ccc(C2C(C(N)=O)=C(C)Nc3ncnn32)cc1OC (stereo unspecified) | 0.0 | 5.1* | -2.7 | 3.1 | 1.0 | 10.2
NC(=O)C1CCCc2c1[nH]c1ccccc21 (stereo unspecified) | -0.1 | 0.9 | -1.2 | 3.0 | x | x
COc1ccc(/C=C2\C(=O)N(c3ccc(Cl)c(C(=O)O)c3)N=C2C)cc1OC | -0.1 | 5.7* | -6.1 | 2.4 | -0.1 | 11.2
CC(C)(C)C1CCc2c(sc(NC(=O)c3ccccc3Cl)c2C(=O)N2CCCC2)C1 (stereo unspecified) | -0.1 | 0.3 | -9.8 | -9.4 | x | x
Cc1cc(N2CCN(c3ccccc3)CC2)nc(NCc2ccccc2)n1 | -0.3 | 0.2 | 11.8 | 2.6 | x | x
COC(=O)C(NS(=O)(=O)c1ccc([N+](=O)[O-])cc1)c1ccccc1 (stereo unspecified) | 0.1 | 9.3* | 9.1 | -1.5 | 0.3 | 3.2
Cn1nnc2cc(NC(=O)NCc3ccccc3)ccc21 | 0.3 | 6.3* | -8.6 | 10.5 | -0.5 | -3.5
CCOC(=O)c1sc(NC(=O)CSc2ncnc3sc(C)c(C)c23)c(C(=O)OCC)c1C | -0.1 | 6.4* | 8.8 | 10.4 | 0.8 | 8.2
COc1ccc(CNc2ncnc3c2cnn3-c2cccc(C)c2)cc1 | 0.1 | 5.2* | -11.8 | 5.5 | 0.4 | -5.4
C=CCOc1ccc(C2/C(=C(/O)c3ccc(OCC)c(C)c3)C(=O)C(=O)N2Cc2cccnc2)cc1 (stereo unspecified) | 0.0 | 6.6* | 2.9 | -18.7 | 0.2 | -16.6
CC(=O)c1cccc(NC(=O)c2cnn3ccccc23)c1 | -0.1 | -2.8 | 5.4 | 6.4 | x | x
O=C(Cn1nc(C(=O)O)c2ccccc2c1=O)NCCN1C(=O)CSC1=O | 0.0 | -0.1 | 9.2 | 13.5 | x | x
COc1ccccc1N=Cc1c(O)n(-c2ccccc2C)c(=O)[nH]c1=O | 0.0 | 6.0* | -2.5 | 22.0 | 0.7 | 8.9
COC(=O)c1c(NC(=O)/C=C\C(=O)O)sc(C)c1C | 0.1 | 13.6* | -0.6 | 20.9 | -0.8 | 2.9
CC1(C)Cc2c(sc(NC(=O)c3ccccc3F)c2C(N)=O)C(C)(C)N1 | 0.1 | 6.3* | 5.1 | 3.2 | 0.2 | 1.9
O=C(NCC1CCCO1)C1CCC(Cn2c(=S)[nH]c3ccsc3c2=O)CC1 (stereo unspecified) | -0.1 | -0.4 | -5.8 | -4.1 | x | x
CCc1cc(N2CCN(C)CC2)n2nc3nc(C)cc(C)c3c2n1 | 0.1 | 7.2* | -11.9 | -4.1 | 0.8 | 11.2
COc1cc(/C=C2/C(=O)N(c3ccc(I)cc3)N=C2C)ccc1O | -0.1 | 5.4* | 2.4 | 6.5 | -0.8 | 2.3
